Laboratory results taken from PubChem BioAssay (NCATS).
Records with an inconclusive call do not appear. Values without a mark were called inactive. Active and inactive are the calls of the source. Calls come from the whole dose curve; as a rule, active = well fitted cell-killing curve with a large enough effect; inconclusive = small, poorly fitted or top-dose-only effect; inactive = flat fitted curve, though single readings scatter.

Assay: Cellular viability qHTS for adrenocortical cancer (ACC) cell line NCI-H295R (AID 1963990); note: nearly all actives have a fitted effect of over 60% in size
Details: CellTiter-Glo ATP luminescence, 48 h; series mostly up to 46.1 µM; activity change, negative = viability loss: at the top concentration
Text: PI: Naris Nilubol, MD Surgical Oncology Program, National Cancer Institute (NCI) National Institute of Health (NIH), Bethesda, Maryland Adrenocortical cancer (ACC) is a rare malignancy with poor survival outcomes and few treatment options. Currently, mitotane is the only FDA-approved therapy for ACC. Although adjuvant radiation therapy is rarely utilized, it has the potential to improve survival in select cases. Through a quantitative high-throughput drug screen (qHTS), we identified auranofin (AF), a thioredoxin reductase (TXNRD) inhibitor, as a promising candidate drug. This study aims to evaluate whether AF can enhance the efficacy of radiation therapy in the treatment of ACC. Two human ACC cell lines, SW-13 and NCI-H295R, were screened using the National Center for Advancing Translational Sciences (NCATS) Pharmaceutical Collection (NPC) and the Mechanism Interrogation PlatE (MIPE) library (~4,991 compounds). CellTiter-Glo (Cat # G7570, Promega, Madison, WI) was utilized to measure cell viability. Described herein are the results of the corresponding viability assay.
PROTOCOL TABLE (as described by Inglese J, Shamu CE and Guy RK. 2007) SEQUENCE No. (e.g., 1, 2, 3, etc.); […] (e.g., Cells, Incubation, Reagent, etc.); VALUE; DESCRIPTION. 1; Cells; 5 uL; white, solid-bottom, 1536-well tissue-culture treated plates. 2; Time; overnight culture at 37C with 5% CO2. 3; Compounds and control; 23 nL; Kalypsis pin tool (Wako USA) equipped with a 1536-well pin head to transfer to the assay plates. 4; Time; 48 hours; 37C with 5% CO2. 5; Reagent; 4 uL; CellTiter-Glo luminescent substrate mix. 6; Time; 20 min at room temperature. 7; Detection; Luminescence; ViewLux plate reader NOTES (numbers refer to Sequence numbers above) 1. NCI-H295R cells were harvested from a T175 flask and resuspended in ITS-supplemented DMEM serum-free medium at a concentration of 300 000 cells/mL. Then 5 uL of resuspended cells were dispensed into each well of white, solid-bottom, 1536-well tissue-culture-treated plates using a multidrop combi dispenser. The plates were covered with stainless steel gasket lids. 2-3. The plates were cultured overnight at 37C with 5% CO2. Twenty-three nL of compounds (eight selected concentrations from the NPC / MIPE) or positive control (10 mM stock of bortezomib) in DMSO was transferred to each well of the assay plate using a pin tool (Kalypsys, San Diego, CA, USA). The final concentration of the compounds in the 5 uL assay volume ranged from 0.5 nM to 46 uM. 4-6. After 48 hours of incubation at 37C and 5% CO2, 4 uL of CellTilter-Glo luminescent substrate mix (Promega, Madison, WI, USA) was added to each well. Then the plates were incubated for 20 minutes at room temperature. 7. After incubation, luminescence was measured using a ViewLux plate reader (PerkinElmer, Waltham, MA, USA) with a clear filter was used to measure the number of metabolically competent cells. To determine compound activity in the qHTS assay, the titration-response data for each sample was plotted and modeled by a four-parameter logistic fit yielding IC50 and efficacy (maximal response) values. Raw plate reads for each titration point were normalized relative to positive control ([…], 100% inhibition) and DMSO-only wells (basal, 0%). REFERENCES: Inglese J, Shamu CE and Guy RK, Reporting data from high throughput screening of small molecule libraries, Nature Chemical Biology, 2007, 3(8): 438-441. doi.org/10.1038/nchembio0807-438.

| Structure (SMILES) | activity change, negative = viability loss [%] | Potency |
| --- | --- | --- |
| Cc1ccc(NC(=O)[C@H]2CCCN(C(=O)c3c(C)cccc3F)[C@H]2c2ccc(NC3CCCC3)cc2)cc1C(F)(F)F | -15.7 | – |
| Nc1nnnn1-c1ccccc1 | -13.8 | – |
| O=C(NC1CCNCC1)c1[nH]ncc1NC(=O)c1c(Cl)cccc1Cl | – | 15.8 µM (active) |
| CNc1nc(Nc2ccc(C(=O)N3CCOCC3)cc2OC)ncc1Cl | -23.4 | – |
| CCc1ccc(OCc2ccccc2C(=O)Nc2ccc3nc(C)cc(N)c3c2)cc1 | – | 5.62 µM (active) |
| O=C(O)c1[nH]n(-c2ccc(S(=O)(=O)O)cc2)c(=O)c1N=Nc1ccc(S(=O)(=O)O)cc1 | 6.94 | – |
| Cc1ccc(O)c(C(CCN(C(C)C)C(C)C)c2ccccc2)c1 (stereo not given) | 16.3 | – |
| O=C(NCC1CN(c2ccc(N3CCOCC3=O)cc2)C(=O)O1)c1ccc(Cl)s1 (stereo not given) | – | inactive |
| C=CC(=O)N1CC(N2CCN(C(=O)CNc3cc(C4(C)CC4)c(Cl)cc3O)CC2)C1 | – | 15.8 µM (active) |
| CC(=O)N[C@@H](CCC(N)=O)C(=O)O | -6.55 | – |
| Cc1cc(N2CCOCC2)ccc1Nc1nc(NC2CCCCC2)c2[nH]cnc2n1 | – | 28.2 µM (active) |
| CCCCc1oc2ccccc2c1C(=O)c1cc(I)c(OCCN(CC)CC)c(I)c1 | – | 22.4 µM (active) |
| CCc1cc2c(c(OCC(F)(F)F)c(C(=O)NC3CCN(C(=O)CO)CC3)n2C)c(=O)n1CC(=O)c1ccccc1 | -20.8 | – |
| CCNCCS(=O)(=O)NC[C@@]1(c2ccccc2)SC(NC(=O)C(C)(C)C)=NN1C(=O)C(C)(C)C | – | 0.316 µM (active) |
| COc1cccc(OC)c1-c1cc(C(=O)NC2(C(=O)O)C3CC4CC(C3)CC2C4)nn1-c1ccnc2cc(Cl)ccc12 (stereo not given) | -2.1 | – |
| C[C@@]12O[C@@H](C[C@]1(O)CO)n1c3ccccc3c3c4c(c5c6ccccc6n2c5c31)CNC4=O | – | 3.98 µM (active) |
| Cn1ncc(Cl)c1-c1cc(C(=O)N[C@H](CN)Cc2ccc(F)c(F)c2)sc1Cl | – | 3.16 µM (active) |
| O=C(CN1C(=O)C2(CCCC2)NC[C@H]1c1cc(F)cc(F)c1)Nc1ccc2c(c1)C[C@@]1(C2)C(=O)Nc2ncccc21 | -8.27 | – |
| O[C@@H](COc1cccc2ncccc12)CN1CCN(C2c3ccccc3[C@@H]3[C@H](c4ccccc42)C3(F)F)CC1 (stereo not given in full) | – | 3.55 µM (active) |
| CCOc1cc(C(=O)Nc2ccc(Cl)c(-c3nc4ccccc4[nH]3)c2)cc(OCC)c1OCC | 3.45 | – |

| Structure (SMILES) | activity change, negative = viability loss [%] | Potency |
| --- | --- | --- |
| C=C1[C@H](CO)[C@@H](O)C[C@@H]1n1cnc2c(=O)[nH]c(N)nc21 | -6.8 | – |
| CC1COc2c(N3CCN(C)CC3)c(F)cc3c(=O)c(C(=O)O)cn1c23 (stereo not given) | – | inactive |
| O=C(OCCN1CCOCC1)c1cccnc1Nc1cccc(C(F)(F)F)c1 | -21.5 | – |
| CCN1/C(=C/C(C)=O)Sc2ccc(OC)cc21 | -22.4 | – |
| NS(=O)(=O)c1cc2c(cc1Cl)NCNS2(=O)=O | – | inactive |
| CCn1cc(C(=O)O)c(=O)c2ccc(C)nc21 | -2.11 | – |
| Cc1cccc(Nc2nc(N[C@@H]3CCCC[C@H]3N)ncc2C(N)=O)c1 | – | 28.2 µM (active) |
| Cc1ccn(-c2ccc(-c3ncco3)cc2)c(=O)c1-c1ccc2nc(N)ncc2c1 | -6.62 | – |
| Cc1ccc(C(=O)N(CCCN)[C@@H](c2oc3cc(Cl)ccc3c(=O)c2Cc2ccccc2)C(C)C)cc1 | – | 0.316 µM (active) |
| NC(N)=NS(=O)(=O)c1ccc(N)cc1 | 1.13 | – |
| CCCCNc1ccc(C(=O)OCCOCCOCCOCCOCCOCCOCCOCCOCCOC)cc1 | -6.32 | – |
| COCCCOc1ccnc(CS(=O)c2nc3ccccc3[nH]2)c1C (stereo not given) | – | inactive |
| O=C(CN1CCNCC1)NC1CCCCC1 | -5.56 | – |
| COc1cc(C(=S)N2CCOCC2)ccc1O | -27.2 | – |
| COc1cc(C)c(Sc2cnc(NC(=O)c3ccc(CNC(C)C(C)C)cc3)s2)cc1C(=O)N1CCN(C(C)=O)CC1 (stereo not given) | – | 7.94 µM (active) |
| Cc1ccc2cc(-c3c(C)ccc(C(=O)c4c(-c5ccccc5)n(C)n(-c5ccccc5)c4=O)c3N)ccc2n1 | 2.37 | – |
| CC1(C)CCC(c2ccc(Cl)cc2)=C(CN2CCN(c3ccc(C(=O)NS(=O)(=O)c4ccc(N[C@H](CCN5CCOCC5)CSc5ccccc5)c(S(=O)(=O)C(F)(F)F)c4)cc3)CC2)C1 | -31.1 | – |
| C=C[C@H]1CN2CC[C@H]1C[C@@H]2[C@@H](O)c1ccnc2ccc(OC)cc12 | 6.47 | – |
| CC(C)NCC(O)c1cc(O)cc(O)c1 (stereo not given) | -10.2 | – |
| COc1ccc2nc(SCc3ncc(C)c(OC)c3C)[nH]c2c1 | -29.8 | – |
